# According to PubChem BioAssay (EPA / NIEHS):
# “And” between values parts separate entries of the source, which are not always exact repeats. Equal entries are not always repeated. More than one record can exist for a structure, and the calls need not agree. The source made the active and inactive calls. Rule for the calls: active = hit-call score of the fitted dose curve at least 0.9, where 1 is the maximum; inactive = score below 0.9.
# Read-out: Vascular cell adhesion molecule 1 (VCAM1), VCAM1 (gene 7412)
# Experiment: BSK_4H_VCAM1: BioMAP Diversity Plus: 4H Assay for Vascular cell adhesion molecule 1 (VCAM1) Biomarker Activity (AID 2283033)
# Settings: primary human endothelial cells (HUVEC); actives raise or lower the signal
# Description: BSK_4H is a cell-based, multiplexed-readout assay that uses umbilical vein endothelium, a human vascular primary cell, with measurements taken at 24 hours after chemical dosing in a 96-well plate.BSK_4H_VCAM1 is an assay component measured in the BSK_4H assay. It measures VCAM-1 antibody related to regulation of gene expression using ELISA technology.Data from the assay component BSK_4H_VCAM1 was analyzed into 1 assay endpoint. This assay endpoint, BSK_4H_VCAM1, was analyzed with bidirectional fitting relative to DMSO as the negative control and baseline of activity. Using a type of binding reporter, gain or loss-of-signal activity can be used to understand changes in the signaling as they relate to the gene VCAM1. Furthermore, this assay endpoint can be referred to as a primary readout, because this assay has produced multiple assay endpoints where this one serves a signaling function. To generalize the intended target to other relatable targets, this assay endpoint is annotated to the cell adhesion molecules intended target family, where the subfamily is Immunoglobulin CAM.
# The levels of cell surface (or secreted, indicated by the prefix "s") biomarker endpoints were measured by ELISA. Overt cytotoxicity to cells in confluent adherent cultures (all systems other than the BT system) was assessed by measuring total protein levels using sulforhodamine B (SRB) staining in parallel cultures at the time of biomarker measurements, indicated as SRB endpoints. For proliferation assays for adherent cell types, individual cell types are cultured at sub-confluence and relative cell numbers quantified by SRB staining at time points optimized for each system (48 h: 3C and CASM3C systems; 72 h: BT and HDF3CGF systems; 96 h: SAg system). SRB was performed by staining cells with 0.1% SRB after fixation with 10% TCA and reading wells at 560 nm.Viability and proliferation of PBMC (T cells) was quantified by Alamar Blue reduction for the SAg and BT systems. For PBMC viability (referred to as PBMC Cytotoxicity within the assay endpoint names), cells were plated (75,000/well in a 96-well plate) and then chemical samples added for 1 h before addition of activators, SEB and TSST-1 (20 ng/mL final concentration each). Cells were incubated for 90 h. Then, Alamar Blue (20 uL/well) (Invitrogen, Cat DAL1100) was added for 6 h, and the plates were read with a fluorescence microplate reader at 546/580 nm (excitation/emission). For PBMC proliferation, cells were plated and activated as above but incubated for only 16 h prior to addition of Alamar Blue. Plates were read after 6 h.
SMILES,outcome,AC50
NC(=O)C(F)(F)C(F)(F)C(F)(F)C(F)(F)C(F)(F)C(F)(F)C(F)(F)F,inactive,
OCC(O)CC(F)(F)C(F)(F)C(F)(F)C(F)(F)F (stereo not given),inactive,
CCN(CC)c1ccc(C=O)c(O)c1,inactive,
O=C1c2c(O)ccc(Nc3ccc(CCO)cc3)c2C(=O)c2c([N+](=O)[O-])ccc(O)c21,,26.6 µM (active)
OCC(F)(F)C(F)(F)C(F)(F)CO,inactive,
CCN(CC)c1ccc2c(c1)Oc1cc(N(CC)CC)ccc1C21OC(=O)c2ccccc21,inactive,
O=C(O)C(F)(F)C(F)(F)C(F)(F)OC(F)(F)F,inactive,
NC(O)(C(F)(F)F)C(F)(F)F,inactive,
O=C(O)CCC(F)(F)C(F)(F)C(F)(F)F,inactive,
C=CC(=O)OCC(F)(F)C(F)(F)C(F)(F)C(F)(F)C(F)(F)C(F)(F)C(F)(F)C(F)F,inactive,
OCC(F)(F)C(F)(F)C(F)(F)C(F)(F)C(F)(F)C(F)(F)C(F)(F)C(F)(F)CO,,30 µM (active) and 24.8 µM (active)
Nc1cc([N+](=O)[O-])cc(Cl)c1O,inactive,
CCN(CC)c1ccc(N=Nc2ccccc2)cc1,,16.9 µM (active)
Cc1cc(C)c(O)c(C(C)(C)C)c1,,30.4 µM (active)
NC(=O)C(F)(F)C(F)(F)C(F)(F)C(F)(F)C(N)=O,inactive,
NS(=O)(=O)C(F)(F)C(F)(F)C(F)(F)C(F)(F)C(F)(F)C(F)(F)F,inactive,30 µM (active)
NCC(F)(F)C(F)(F)C(F)(F)C(F)(F)C(F)(F)C(F)(F)C(F)(F)C(F)(F)F,inactive,
O=C(Cl)C(F)(F)C(F)(F)C(F)(F)C(F)(F)C(F)(F)C(F)(F)C(F)(F)F,inactive,
CC(C)(C)c1cc(CCC(=O)NCCCCCCNC(=O)CCc2cc(C(C)(C)C)c(O)c(C(C)(C)C)c2)cc(C(C)(C)C)c1O,inactive,

SMILES,outcome,AC50
CCN=C1C=CC(=C(c2ccc(N(CC)CC)cc2)c2ccc(N(CC)CC)cc2)c2ccccc21,,2.13 µM (active) and 2.05 µM (active)
O=S(=O)(OCC(F)(F)F)C(F)(F)C(F)(F)C(F)(F)C(F)(F)F,inactive,
CCOC(C=C(C)CCC=C(C)C)OCC,,31.5 µM (active)
O=C(O)CCC(F)(F)C(F)(F)C(F)(F)C(F)(F)C(F)(F)C(F)(F)C(F)(F)F,inactive,
C=CC(=O)OCCC(F)(F)C(F)(F)C(F)(F)C(F)(F)F,inactive,21.1 µM (active)
CN(C(=O)C(F)(F)C(F)(F)C(F)(F)F)[Si](C)(C)C,inactive,
O=C(O)C(F)(F)C(F)(F)C(F)(F)C(F)(F)C(F)(F)C(F)(F)C(F)F,inactive,
O=C(O)C(F)(F)C(F)(F)C(F)(F)OC(F)(C(F)(F)F)C(F)(F)F,inactive,
CC1=CC2C3C=CC(C3)C2C1C (stereo not given),inactive,
CCN(CCO)S(=O)(=O)C(F)(F)C(F)(F)C(F)(F)C(F)(F)C(F)(F)C(F)(F)C(F)(F)C(F)(F)F,inactive,50.6 µM (active)
Cc1cnccn1,inactive,
O=C(F)C1(F)C(F)(F)C(F)(F)C(F)(F)C(F)(F)C1(F)F,inactive,
OCCCCC(F)(F)C(F)(F)C(F)(F)C(F)(F)F,inactive,
OCC(F)(F)C(F)(F)C(F)(F)C(F)(F)C(F)(F)C(F)(F)CO,inactive,
Cc1ccc(S(=O)(=O)C(I)I)cc1,,2.19 µM (active)
C=CC(=O)OCC(F)(F)C(F)(F)C(F)(F)COC(=O)C=C,,19.1 µM (active) and 14 µM (active)
OCC(O)CC(F)(F)C(F)(F)C(F)(F)C(F)(F)C(F)(F)C(F)(F)C(F)(F)C(F)(F)F (stereo not given),inactive,
O=C(c1ccccc1)c1ccc(O)cc1O,inactive,
